Measurements as given in PubChem BioAssay AID1159580 (chemical genetic matrix, 2015).
“And” between values parts separate entries of the source, which are not always exact repeats. Equal values may be shown once. The whole screen tested about 5,500 compounds, of which about 2,000 (36%) were called active. Not shown: some 18% with an inconclusive outcome. Rule as the data show it: active = normalized growth mostly below about 0.91 (no sharp cut-off); inconclusive = no clear call, values can overlap the other calls; inactive = mostly above about 0.92. This is one part of the list.

Assay: chemical genetic growth profiling, strain panel (AID 1159580);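 also: tested at 20 µM; growth read once vehicle control cultures reached saturation at 30 °C; 1 = growth at the plate median or of vehicle wells; lower values mean less growth of the strain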
Conditions: S. cerevisiae deletion strains, growth OD
[1] = locus YDR150W, strain NUM1, active compounds read low
[2] = locus YGR078C, strain PAC10, active compounds read low
[3] = locus YJR075W, strain HOC1, active compounds read low
[4] = locus YMR307W, strain GAS1, active compounds read low
[5] = locus YNL153C, strain GIM3, active compounds read low
[6] = locus YPL241C, strain CIN2, active compounds read low

Measured: normalized growth

CC(=O)c1c(O)c(C)c(O)c(Cc2c(O)c3c(c(C(=O)/C=C/c4ccccc4)c2O)OC(C)(C)C=C3)c1O
active: locus YCL061C, strain MRC1 (second series), active compounds read low 0.917 | [1] 0.883 | [3] 0.877 | [4] 0.877 | locus YPL055C, strain LGE1, active compounds read low 0.881 | [6] 0.902
inactive: locus YAL013W, strain DEP1, active compounds read low 0.909 | locus YAL040C, strain CLN3, active compounds read low 1 | locus YDR363W, strain ESC2, active compounds read low 0.999 | locus YER002W, strain NOP16, active compounds read low 1.06 | [2] 0.989 | locus YGR229C, strain SMI1, active compounds read low 0.876 | [5] 0.857 | locus YNL175C, strain NOP13, active compounds read low 1.06 | locus YNL197C, strain WHI3, active compounds read low 1.01 | locus YNL224C, strain SQS1, active compounds read low 1.01 | locus YOR083W, strain WHI5 (second series), active compounds read low 0.898

COc1ccc(C(=O)CC(=O)O)c2c1C=CC(C)(C)O2
inactive: locus YAL021C, strain ccr4, active compounds read low 1 | locus YAL026C, strain drs2, active compounds read low 1 | locus YAL030W, strain snc1, active compounds read low 0.992 | locus YBL061C, strain skt5, active compounds read low 0.999 | locus YBR009C, strain hhf1, active compounds read low 1.01 | locus YBR021W, strain FUR4, active compounds read low 0.986 | locus YBR023C, strain chs3, active compounds read low 1.01 | locus YBR171W, strain sec66, active compounds read low 0.986 | locus YBR229C, strain ROT2, active compounds read low 0.983 | locus YBR231C, strain swc5, active compounds read low 0.987 | locus YBR279W, strain paf1, active compounds read low 1.01 | locus YCL011C, strain gbp2, active compounds read low 1.01 | locus YCL016C, strain dcc1, active compounds read low 1.02 | locus YCL029C, strain bik1, active compounds read low 0.997 | locus YCL061C, strain MRC1, active compounds read low 1 | locus YCL069W, strain vba3, active compounds read low 1.01 | locus YCR088W, strain abp1, active compounds read low 0.995 | locus YDL005C, strain med2, active compounds read low 0.983 | locus YDL035C, strain GPR1, active compounds read low 1.02 | locus YDL040C, strain nat1, active compounds read low 1 | locus YDL074C, strain BRE1, active compounds read low 1 | locus YDL101C, strain DUN1, active compounds read low 1.01 | locus YDL185W, strain tfp1, active compounds read low 0.988 | locus YDL192W, strain arf1, active compounds read low 0.996 | locus YDR001C, strain nth1, active compounds read low 0.995 | locus YDR069C, strain doa4, active compounds read low 0.984 | locus YDR101C, strain arx1, active compounds read low 0.995 | locus YDR137W, strain rgp1, active compounds read low 1.03 | [1] 0.999 | locus YDR159W, strain sac3, active compounds read low 0.956 | locus YDR162C, strain NBP2, active compounds read low 1.06 | locus YDR195W, strain ref2 0.962 | locus YDR297W, strain sur2, active compounds read low 0.997 | locus YDR318W, strain mcm21, active compounds read low 0.997 | locus YDR334W, strain swr1, active compounds read low 0.997 | locus YDR335W, strain msn5, active compounds read low 1.01 | locus YDR388W, active compounds read low 1.01 | locus YDR392W, strain spt3, active compounds read low 0.96 | locus YDR502C, strain sam2, active compounds read low 1.02 | locus YEL003W, strain gim4, active compounds read low 0.999 | locus YEL037C, strain rad23, active compounds read low 0.999 | locus YEL061C, strain CIN8, active compounds read low 0.998 | locus YER015W, strain faa2, active compounds read low 1.01 | locus YER016W, strain bim1, active compounds read low 0.99 | locus YER110C, active compounds read low 0.977 | locus YER111C, strain swi4, active compounds read low 1 | locus YER155C, strain BEM2 (second series), active compounds read low 0.99 | locus YER155C, strain BEM2, active compounds read low 0.983 | locus YER167W, strain BCK2, active compounds read low 0.993 | locus YFR010W, strain ubp6, active compounds read low 0.994 | locus YGL078C, strain dbp3, active compounds read low 0.994 | locus YGL086W, strain mad1, active compounds read low 0.99 | locus YGL167C, strain pmr1, active compounds read low 0.994 | locus YGL173C, strain kem1, active compounds read low 0.99 | locus YGL227W, strain vid30, active compounds read low 0.981 | locus YGL240W, strain doc1, active compounds read low 1.02 | locus YGL248W, strain PDE1, active compounds read low 1 | locus YGL253W, strain hxk2, active compounds read low 1 | [2] 1.03 | locus YGR135W, strain pre9, active compounds read low 0.992 | locus YGR252W, strain gcn5, active compounds read low 0.979 | locus YHR013C, strain ard1, active compounds read low 1.02 | locus YHR027C, strain rpn1, active compounds read low 0.982 | locus YHR030C, strain SLT2, active compounds read low 0.997 | locus YHR079C, strain IRE1 (second series), active compounds read low 0.991 | locus YHR079C, strain IRE1, active compounds read low 0.987 | locus YHR094C, strain hxt1, active compounds read low 1 | locus YHR129C, strain ARP1, active compounds read low 0.998 | locus YHR142W, strain chs7, active compounds read low 1 | locus YHR200W, strain rpn10, active compounds read low 0.987 | locus YIL066C, strain RNR3, active compounds read low 1.02 | locus YIL073C, strain SPO22, active compounds read low 1.04 | locus YIL125W, strain kgd1, active compounds read low 1.01 | locus YIR030C, strain dcg1, active compounds read low 0.993 | locus YJL092W, strain hpr5, active compounds read low 1 | locus YJL095W, strain BCK1 (second series), active compounds read low 0.99 | locus YJL095W, strain BCK1, active compounds read low 1.05 and 1.08 | locus YJL115W, strain asf1, active compounds read low 1 | locus YJL129C, strain trk1, active compounds read low 1 | locus YJL134W, strain LCB3, active compounds read low 0.995 | locus YJL154C, strain vps35, active compounds read low 0.996 | locus YJL164C, strain tpk1, active compounds read low 1.01 | locus YJL166W, strain qcr8, active compounds read low 1 | locus YJL168C, strain set2, active compounds read low 0.998 | locus YJL187C, strain SWE1 (second series), active compounds read low 1.02 | locus YJL187C, strain SWE1, active compounds read low 1.01 | locus YJR043C, strain POL32, active compounds read low 1.04 | locus YJR066W, strain TOR1, active compounds read low 0.949 | [3] 1.02 | locus YKL009W, strain mrt4, active compounds read low 1.03 | locus YKL068W, active compounds read low 0.992 | locus YKL085W, strain MDH1 (second series), active compounds read low 1 | locus YKL085W, strain MDH1, active compounds read low 1 | locus YKL160W, strain elf1, active compounds read low 1.01 | locus YKL190W, strain CNB1, active compounds read low 0.994 | locus YKR001C, strain vps1, active compounds read low 0.994 | locus YKR026C, strain gcn3, active compounds read low 0.995 | locus YKR091W, strain srl3, active compounds read low 0.997 | locus YLL001W, strain dnm1, active compounds read low 1.01 | locus YLL026W, active compounds read low 1 | locus YLL041C, strain sdh2, active compounds read low 1.01 | locus YLR027C, strain aat2, active compounds read low 1.01 | locus YLR039C, strain RIC1, active compounds read low 1.08 | locus YLR058C, strain SHM2, active compounds read low 0.996 | locus YLR102C, strain apc9, active compounds read low 0.992 | locus YLR113W, strain HOG1, active compounds read low 1.07 | locus YLR221C, strain rsa3, active compounds read low 0.99 | locus YLR258W, strain gsy2, active compounds read low 1 | locus YLR262C, strain YPT6 (second series), active compounds read low 1.03 | locus YLR262C, strain YPT6, active compounds read low 1.06 | locus YLR268W, strain sec22, active compounds read low 1.01 | locus YLR320W, strain mms22, active compounds read low 0.987 | locus YLR330W, strain CHS5, active compounds read low 0.995 | locus YLR342W, strain FKS1 (second series), active compounds read low 1 | locus YLR342W, strain FKS1, active compounds read low 0.999 | locus YLR357W, strain rsc2, active compounds read low 0.959 | locus YLR370C, strain arc18, active compounds read low 1.03 | locus YLR371W, strain rom2, active compounds read low 0.997 | locus YLR384C, strain iki3, active compounds read low 0.99 | locus YLR418C, strain cdc73, active compounds read low 0.998 | locus YML016C, strain PPZ1, active compounds read low 0.99 | locus YML032C, strain rad52, active compounds read low 1 | locus YML120C, strain ndi1, active compounds read low 1.01 | locus YML124C, strain tub3, active compounds read low 0.997 | locus YMR058W, strain fet3, active compounds read low 1.01 | locus YMR078C, strain ctf18, active compounds read low 0.977 | locus YMR125W, strain sto1, active compounds read low 0.994 | locus YMR129W, active compounds read low 1 | locus YMR205C, strain PFK2, active compounds read low 1.01 | locus YMR223W, strain ubp8, active compounds read low 1.01 | locus YMR231W, strain pep5, active compounds read low 0.994 | locus YMR263W, strain SAP30, active compounds read low 1.01 | [4] 0.939 | locus YNL067W, strain RPL9B, active compounds read low 1.04 | locus YNL071W, strain lat1, active compounds read low 1.01 | [5] 1.04 | locus YNL183C, strain NPR1, active compounds read low 0.995 | locus YNL209W, strain ssb2, active compounds read low 1.01 | locus YNL233W, strain BNI4, active compounds read low 1.03 | locus YNL248C, strain rpa49, active compounds read low 0.903 | locus YNL250W, strain rad50, active compounds read low 0.981 | locus YNL271C, strain bni1, active compounds read low 0.984 | locus YNL298W, strain CLA4, active compounds read low 0.979 | locus YNL307C, strain MCK1, active compounds read low 0.99 | locus YNL322C, strain KRE1 (second series), active compounds read low 1.01 | locus YNL322C, strain KRE1, active compounds read low 0.998 | locus YNR049C, strain mso1, active compounds read low 1.02 | locus YNR052C, strain pop2, active compounds read low 0.985 | locus YOL006C, strain TOP1, active compounds read low 1.11 | locus YOL012C, strain htz1 0.738 | locus YOL147C, strain pex11, active compounds read low 0.993 | locus YOR001W, strain rrp6, active compounds read low 0.971 | locus YOR061W, strain CKA2, active compounds read low 0.993 | locus YOR069W, strain VPS5, active compounds read low 0.989 | locus YOR070C, strain gyp1, active compounds read low 1 | locus YOR080W, strain dia2, active compounds read low 0.994 | locus YOR083W, strain WHI5, active compounds read low 1.01 | locus YOR106W, strain vam3, active compounds read low 1.03 | locus YOR136W, strain idh2, active compounds read low 0.985 | locus YOR144C, strain elg1, active compounds read low 0.999 | locus YOR184W, strain ser1, active compounds read low 1.03 | locus YOR231W, strain MKK1, active compounds read low 0.994 | locus YOR265W, strain rbl2, active compounds read low 1.02 | locus YOR270C, strain vph1, active compounds read low 0.995 | locus YOR290C, strain snf2, active compounds read low 0.997 | locus YOR316C, strain cot1, active compounds read low 0.996 | locus YPL051W, strain arl3, active compounds read low 1.01 | locus YPL078C, strain atp4, active compounds read low 1.03 | locus YPL106C, strain sse1, active compounds read low 0.987 | locus YPL240C, strain hsp82, active compounds read low 0.999 | [6] 0.996 | locus YPL256C, strain CLN2, active compounds read low 0.997 | locus YPR119W, strain clb2, active compounds read low 1 | locus YPR141C, strain kar3, active compounds read low 0.991 | locus YPR163C, strain tif3, active compounds read low 0.992 | locus YPR167C, strain met16, active compounds read low 0.995 | strain wtn01, active compounds read low 0.991
